This is an account of results in PubChem BioAssay.

Structures are written as SMILES. Records with an inconclusive call do not appear. The source made the active and inactive calls.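 Rule for the calls, unless noted: active = percent response above a set limit, the screen-wide mean plus 3 SD (cut at about 130% in these data); inactive = the rest.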

Experiment [1] can be described thus: yeast TOR pathway RPL19A-GFP modulators, primary screen, cell-based, S. cerevisiae, multiplex flow cytometry (AID 1862; in the data active = percent of DMSO control GFP below about 86%;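 note: lower values mimic rapamycin by blocking the RPL19A rise seen in DMSO cells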). As to conditions: S. cerevisiae RPL19A-GFP strain, flow cytometry fluorescence, 3 h; at 10 µM; stronger effect = lower value. For orientation: Flow cytometry measures light scatter and fluorescence of single cells or particles in a stream.
The nature of experiment [2]: modulators of MEP2-GFP levels in yeast, primary screen, S. cerevisiae, multiplex flow cytometry (AID 1867;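 active = GFP response, as percent of the DMSO control, above the screen-wide mean plus 3 SD, about 139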;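 note: median GFP channel fluorescence of barcode-gated MEP2-GFP cells measured by flow cytometry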). As to conditions: S. cerevisiae MEP2-GFP strain, 3 h, at 10 µM, stronger effect = higher value, 100% means same as DMSO wells.
Experiment [3] in a line: modulators of CIT2-GFP expression in yeast, primary screen, S. cerevisiae, GFP fusion, multiplex flow cytometry (AID 1870).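 Note: barcoded CIT2-GFP strain pooled with four other GFP strains with rapamycin as positive control; median GFP fluorescence per well over plate mean of DMSO wells so 100% = DMSO.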 As to conditions: 3 h, at 10 µM, stronger effect = higher value.
Experiment [4] can be described thus: modulators of LAP4-GFP expression in yeast, primary screen, S. cerevisiae, multiplex flow cytometry (AID 1873;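 active = GFP signal, as percent of the solvent control, above the screen mean plus 3 SD, about 149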). As to conditions: 3 h, at 10 µM, stronger effect = higher value.
Experiment [5] can be described thus: modulators of AGP1-GFP expression in yeast TOR pathway, primary screen, cell-based, multiplex flow cytometry, S. cerevisiae (AID 1887;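 active = GFP signal above the screen-wide mean plus 3 SD, that is over about 124.5% of the solvent control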;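 note: AGP1-GFP fusion strain of S. cerevisiae within a five-strain barcoded multiplex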). As to conditions: 3 h, at 10 µM, stronger effect = higher value.
The nature of experiment [6]: inhibitors of CD8+ T cell-vesicle binding, pilot screen, LFA-1/ICAM-1 modulator project, MLPCN validation set, flow cytometry (AID 2523;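 active = response below a set limit, under 55% cells CD8-positive and vesicle-bound, and CD8 cells' 90th-percentile brightness under 279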;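 for vesicle binding response: mean PE anti-B7-1 fluorescence of CD8+ cells relative to row control; 100% = QL9-loaded vesicles with DMSO vehicle in the same plate row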). The note with it: 2C mouse CD8+ T cells, at 7 µM, stronger effect = lower value; double positive events: measured here: CD8+/vesicle+ event percentage.
Experiment [7] has as its target Integrin beta-1 (Homo sapiens) + Integrin alpha-4 (Homo sapiens) (UniProt P13612+P05556). Kind of experiment: inhibition of HUTS-21 binding to VLA-4, pilot screen, VLA-4 allosteric modulator project, U937 cells, HUTS-21 mAb, flow cytometry, validation set (AID 2674;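 active = inhibition above 50%, about 3 SD of the validation set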;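 note: antibody binding induced by the VLA-4 ligand LDV present at three times its Kd; 0% = LDV ligand with antibody and no compound and 100% = antibody without LDV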). As to conditions: HUTS-21 LIBS mAb binding, at 6.7 µM, stronger effect = higher value, binding induced by LDV ligand.

A short description of experiment [8]: superoxide lowering in aged yeast cells, pilot screen, validation compound set (AID 2706;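 active = superoxide response below 65% of plate, a cut near 3 SD across the whole screen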;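 note: yeast exposed to compound for one week at 30 degrees C before staining; 100% = mean of all compound wells on the same plate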). As to conditions: S. cerevisiae aging, superoxide DHE fluorescence; at 10 µM; stronger effect = lower value.
Experiment [9] concerns the target Beta-adrenergic receptor kinase 1 (Homo sapiens) (UniProt P25098). Description: GRK2 binders displacing RNA aptamer, biochemical, validation, human GRK2, bead flow cytometry (AID 488806;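 active = aptamer binding inhibition above 30%, about 3 SD of noise from non-fluorescent compounds; inactive = inhibition at or below 30%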). As to conditions: bead-bound GRK2, FAM-aptamer displacement, at 10 µM, stronger effect = higher value.
In experiment [10] the target is Beta-2 adrenergic receptor (Homo sapiens) (UniProt P07550). Description: beta2AR agonists driving receptor internalization, pilot screen, cell-based, FAP fluorogen, flow cytometry, validation set (AID 504459;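 active = percent response above 42, roughly 3 SD of non-fluorescent test compounds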;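 note: agonist-driven loss of surface beta2AR via internalization measured by FAP dye flow cytometry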). As to conditions: Am2.2-beta2AR cells, FAP surface receptor flow cytometry; at 10 µM; stronger effect = higher value.
Experiment [11] deals with AP-2 complex subunit beta (Homo sapiens) (UniProt P63010). Kind of experiment: inhibitors of arrestin peptide binding to AP2, pilot screen, biochemical, validation set, GST-AP2 beads, flow cytometry (AID 504541;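 active = inhibition above 54%, about 3 SD of non-fluorescent compounds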;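 note: AP2 carries R879A mutation and is captured from E. coli lysate; bead-bound FITC arrestin peptide fluorescence measuring arrestin peptide binding to AP2; 0% = DMSO wells and 100% = excess unlabeled arrestin peptide control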). As to conditions: FITC arrestin peptide, at 10 µM, stronger effect = higher value, AP2 beta2 appendage fragment, R879A mutant.
Experiment [12] can be described thus: yeast V-ATPase proton transport modulators, S. cerevisiae, pHLuorin, HTS validation (AID 504600; in the data active = response above about 15%;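 note: plate controls were DMSO for no effect and reference compound for full effect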). The note with it: S. cerevisiae pHLuorin cytosolic pH, at 10 µM, stronger effect = higher value.
Experiment [13] has as its system anti-desmoglein-3 scFv antibody binding to human DSG3. Kind of experiment: inhibitors of anti-DSG3 scFv binding to DSG3, pilot screen, biochemical, validation compound set, bead-based, flow cytometry (AID 588368;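 active = binding below the plate cutoff, the plate median minus 3 SD, with a reading above zero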;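 note: signal is the median channel fluorescence of bead-bound GFP antibody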). The note with it: Protein G beads, DSG3-Fc, scFv-GFP binding, at 10 µM, stronger effect = lower value.
Experiment [14] is described as follows: inhibitors of fungal efflux pumps CDR1, CDR2, MDR1, pilot screen, validation compound set, multiplex, phenotypic (AID 588506;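 active = efflux inhibition above 0.42, the validation set average plus 4 SD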;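 note: Nile Red retained in cells so higher fluorescence means more efflux inhibition; 0 = negative control wells and 1 = enniatin B 25 µM full block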). The note with it: S. cerevisiae pump-expressing triplex, Nile Red efflux flow cytometry; at 10 µM; stronger effect = higher value; the pumps come from Candida albicans.
The target in experiment [15] is ATP-binding cassette sub-family B member 6 (Homo sapiens) (UniProt Q9NP58). Kind of experiment: ABCB6 transporter inhibitors, pilot screen, K562-ABCB6 cells, flow cytometry, validation set (AID 588550;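 active = inhibition above the screen-wide mean plus 3 SD, about 51%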;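 note: 0% = DMSO wells and 100% = benzethonium chloride 70 µM positive control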). As to conditions: K562-ABCB6 porphyrin accumulation, 1 h, at 10 µM, stronger effect = higher value.
A short description of experiment [16]: promoters of myeloid differentiation in arrested cells, primary screen, cell-based, GFP/MAC1 double positive, flow cytometry, validation set (AID 588685;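 active = differentiation response of at least 50%, scaled between solvent and reference control, from cells with both markers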;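 note: compound exposure lasts four days before antibody staining and flow analysis; 0% = DMSO wells and 100% = 5 µM fulvestrant positive control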). As to conditions: ER-HoxA9 marrow cells, stronger effect = higher value, normalized: vehicle 0, fulvestrant 100.

Chain of Beta-2 adrenergic receptor (Homo sapiens) (P07550 whole entry, looked up): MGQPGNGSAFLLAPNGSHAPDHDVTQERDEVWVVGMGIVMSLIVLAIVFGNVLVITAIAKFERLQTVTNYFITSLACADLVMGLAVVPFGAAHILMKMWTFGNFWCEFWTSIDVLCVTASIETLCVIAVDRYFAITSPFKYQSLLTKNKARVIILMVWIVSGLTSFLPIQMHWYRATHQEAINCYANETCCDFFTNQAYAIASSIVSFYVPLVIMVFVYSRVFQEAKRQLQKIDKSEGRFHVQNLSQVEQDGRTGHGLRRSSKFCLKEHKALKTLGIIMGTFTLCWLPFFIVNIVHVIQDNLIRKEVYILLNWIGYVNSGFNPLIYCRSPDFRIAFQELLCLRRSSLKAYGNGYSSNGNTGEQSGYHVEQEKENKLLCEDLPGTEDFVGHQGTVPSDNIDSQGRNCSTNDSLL
Chain of AP-2 complex subunit beta (Homo sapiens) (P63010 whole entry, looked up, the tested form may be a part, one chain of several): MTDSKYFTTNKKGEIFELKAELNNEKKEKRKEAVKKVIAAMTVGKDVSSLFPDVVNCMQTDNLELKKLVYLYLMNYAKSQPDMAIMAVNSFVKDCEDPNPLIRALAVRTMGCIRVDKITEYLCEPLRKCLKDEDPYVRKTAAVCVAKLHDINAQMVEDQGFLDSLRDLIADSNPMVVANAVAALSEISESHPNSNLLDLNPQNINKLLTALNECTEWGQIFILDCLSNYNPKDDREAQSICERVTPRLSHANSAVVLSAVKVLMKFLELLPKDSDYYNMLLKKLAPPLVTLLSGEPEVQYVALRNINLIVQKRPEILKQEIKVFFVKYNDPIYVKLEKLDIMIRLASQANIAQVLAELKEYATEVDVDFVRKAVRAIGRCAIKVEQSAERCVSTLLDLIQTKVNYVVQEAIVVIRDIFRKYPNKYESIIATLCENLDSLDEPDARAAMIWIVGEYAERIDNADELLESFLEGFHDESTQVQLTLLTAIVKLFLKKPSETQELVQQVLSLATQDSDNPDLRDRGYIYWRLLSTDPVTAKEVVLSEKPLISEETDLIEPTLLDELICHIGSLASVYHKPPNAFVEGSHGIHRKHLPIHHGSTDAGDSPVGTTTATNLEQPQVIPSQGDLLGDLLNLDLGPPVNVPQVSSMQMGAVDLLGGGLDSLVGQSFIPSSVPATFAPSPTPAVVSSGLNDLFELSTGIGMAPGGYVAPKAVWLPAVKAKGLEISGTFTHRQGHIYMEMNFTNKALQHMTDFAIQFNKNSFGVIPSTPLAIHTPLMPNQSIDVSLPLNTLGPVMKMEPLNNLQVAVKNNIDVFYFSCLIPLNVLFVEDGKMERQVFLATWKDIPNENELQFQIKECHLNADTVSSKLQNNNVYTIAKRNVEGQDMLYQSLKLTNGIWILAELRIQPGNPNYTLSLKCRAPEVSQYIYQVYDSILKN
Chain of ATP-binding cassette sub-family B member 6 (Homo sapiens) (Q9NP58 whole entry, looked up): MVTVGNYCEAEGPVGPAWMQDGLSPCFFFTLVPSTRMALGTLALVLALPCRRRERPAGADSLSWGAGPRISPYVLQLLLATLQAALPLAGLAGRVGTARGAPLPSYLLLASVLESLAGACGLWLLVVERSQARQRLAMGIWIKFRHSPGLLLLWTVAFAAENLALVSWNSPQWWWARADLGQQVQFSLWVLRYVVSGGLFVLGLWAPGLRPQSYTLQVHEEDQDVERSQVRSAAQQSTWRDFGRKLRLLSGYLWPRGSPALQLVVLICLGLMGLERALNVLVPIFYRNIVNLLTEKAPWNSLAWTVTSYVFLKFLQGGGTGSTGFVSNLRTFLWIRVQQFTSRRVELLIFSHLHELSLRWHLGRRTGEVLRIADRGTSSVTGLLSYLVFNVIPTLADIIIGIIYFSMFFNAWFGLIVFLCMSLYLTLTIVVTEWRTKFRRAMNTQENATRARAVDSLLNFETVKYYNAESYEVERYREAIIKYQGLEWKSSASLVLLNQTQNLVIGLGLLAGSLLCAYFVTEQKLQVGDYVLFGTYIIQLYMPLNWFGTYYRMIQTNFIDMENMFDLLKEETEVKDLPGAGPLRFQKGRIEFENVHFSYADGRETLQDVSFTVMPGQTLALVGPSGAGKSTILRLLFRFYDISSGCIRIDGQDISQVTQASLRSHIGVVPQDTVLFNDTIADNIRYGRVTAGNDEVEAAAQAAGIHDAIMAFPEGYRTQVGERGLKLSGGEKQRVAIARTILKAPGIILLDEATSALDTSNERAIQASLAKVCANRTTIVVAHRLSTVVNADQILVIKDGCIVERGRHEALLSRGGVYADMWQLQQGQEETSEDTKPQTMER
Chain of Integrin beta-1 (Homo sapiens) + Integrin alpha-4 (Homo sapiens) (P05556 whole entry, looked up): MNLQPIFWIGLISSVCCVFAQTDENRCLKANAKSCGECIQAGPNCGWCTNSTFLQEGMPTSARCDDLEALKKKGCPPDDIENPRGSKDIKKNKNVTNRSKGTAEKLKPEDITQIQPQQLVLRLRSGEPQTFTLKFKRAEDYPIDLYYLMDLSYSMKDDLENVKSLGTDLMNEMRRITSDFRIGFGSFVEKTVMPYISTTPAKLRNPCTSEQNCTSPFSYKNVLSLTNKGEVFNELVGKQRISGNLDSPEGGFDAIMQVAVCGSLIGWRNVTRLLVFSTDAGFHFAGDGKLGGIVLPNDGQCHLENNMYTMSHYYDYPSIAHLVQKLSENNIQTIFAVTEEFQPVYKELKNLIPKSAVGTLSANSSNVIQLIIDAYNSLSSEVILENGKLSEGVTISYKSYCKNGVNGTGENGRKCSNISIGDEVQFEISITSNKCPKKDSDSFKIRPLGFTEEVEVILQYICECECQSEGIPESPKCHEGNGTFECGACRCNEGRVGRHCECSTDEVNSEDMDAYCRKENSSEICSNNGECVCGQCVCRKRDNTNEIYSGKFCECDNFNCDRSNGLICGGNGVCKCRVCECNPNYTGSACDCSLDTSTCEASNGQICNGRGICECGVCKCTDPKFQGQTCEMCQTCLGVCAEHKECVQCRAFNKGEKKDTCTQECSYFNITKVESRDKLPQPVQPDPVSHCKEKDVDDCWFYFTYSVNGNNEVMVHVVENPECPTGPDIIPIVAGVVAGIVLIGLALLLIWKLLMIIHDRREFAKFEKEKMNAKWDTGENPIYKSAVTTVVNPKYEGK
Chain of Integrin beta-1 (Homo sapiens) + Integrin alpha-4 (Homo sapiens) (P13612 whole entry, looked up): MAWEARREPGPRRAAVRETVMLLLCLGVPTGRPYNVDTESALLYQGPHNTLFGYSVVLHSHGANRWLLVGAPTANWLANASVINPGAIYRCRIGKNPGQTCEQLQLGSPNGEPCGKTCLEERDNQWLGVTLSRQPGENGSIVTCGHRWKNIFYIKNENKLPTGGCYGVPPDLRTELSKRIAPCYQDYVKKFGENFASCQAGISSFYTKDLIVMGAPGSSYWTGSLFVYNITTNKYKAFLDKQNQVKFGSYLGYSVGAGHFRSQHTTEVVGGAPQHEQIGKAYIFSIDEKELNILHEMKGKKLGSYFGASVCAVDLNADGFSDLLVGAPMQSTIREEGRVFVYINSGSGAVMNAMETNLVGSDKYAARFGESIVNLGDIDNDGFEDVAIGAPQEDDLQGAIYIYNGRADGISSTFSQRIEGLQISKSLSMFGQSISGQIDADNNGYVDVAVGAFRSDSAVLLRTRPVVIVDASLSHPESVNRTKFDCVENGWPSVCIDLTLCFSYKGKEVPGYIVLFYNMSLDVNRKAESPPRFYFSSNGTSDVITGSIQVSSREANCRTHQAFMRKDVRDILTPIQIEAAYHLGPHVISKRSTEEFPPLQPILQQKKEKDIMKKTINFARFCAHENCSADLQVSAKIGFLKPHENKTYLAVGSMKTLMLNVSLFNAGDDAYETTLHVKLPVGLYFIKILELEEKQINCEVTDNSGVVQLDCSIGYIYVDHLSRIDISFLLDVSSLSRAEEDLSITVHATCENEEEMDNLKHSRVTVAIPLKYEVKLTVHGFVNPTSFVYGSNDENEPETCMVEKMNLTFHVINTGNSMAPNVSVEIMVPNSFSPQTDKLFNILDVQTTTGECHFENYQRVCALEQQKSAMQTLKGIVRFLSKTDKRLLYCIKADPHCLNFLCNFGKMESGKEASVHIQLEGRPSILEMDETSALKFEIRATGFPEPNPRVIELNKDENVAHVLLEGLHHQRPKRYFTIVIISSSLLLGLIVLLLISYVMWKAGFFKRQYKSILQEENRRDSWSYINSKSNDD
Chain of Beta-adrenergic receptor kinase 1 (Homo sapiens) (P25098 whole entry, looked up): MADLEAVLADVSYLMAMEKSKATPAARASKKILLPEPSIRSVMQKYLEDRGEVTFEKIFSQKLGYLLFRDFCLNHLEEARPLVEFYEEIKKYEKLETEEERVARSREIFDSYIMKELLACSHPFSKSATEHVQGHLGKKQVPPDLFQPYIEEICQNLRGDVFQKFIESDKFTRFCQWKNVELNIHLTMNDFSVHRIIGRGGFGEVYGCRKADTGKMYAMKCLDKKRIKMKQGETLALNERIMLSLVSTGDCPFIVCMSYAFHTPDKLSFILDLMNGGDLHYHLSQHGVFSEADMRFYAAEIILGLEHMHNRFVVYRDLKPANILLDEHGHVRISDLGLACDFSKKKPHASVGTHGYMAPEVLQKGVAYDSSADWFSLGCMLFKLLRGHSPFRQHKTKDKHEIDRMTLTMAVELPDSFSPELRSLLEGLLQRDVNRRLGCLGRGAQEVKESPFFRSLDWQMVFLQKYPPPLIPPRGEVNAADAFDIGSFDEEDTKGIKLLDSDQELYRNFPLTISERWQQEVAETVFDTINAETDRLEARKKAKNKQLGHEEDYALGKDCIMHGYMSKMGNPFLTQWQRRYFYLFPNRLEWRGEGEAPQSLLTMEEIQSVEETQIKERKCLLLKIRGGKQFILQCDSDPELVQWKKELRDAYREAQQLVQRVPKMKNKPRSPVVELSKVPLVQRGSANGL

As for `O=C1C(Cc2c[nH]c3ccccc23)NC(=S)N1Cc1ccccc1` (stereo not given), the percent of DMSO control GFP in experiment [1] was 108% (inactive). The GFP response vs DMSO in experiment [2] was 102% (inactive); in [4], 91.5% (inactive). In experiment [3], the percent response of DMSO control was 104% (inactive). Further, the GFP response, % of DMSO in [5] is 95.5% (inactive). This compound also registered a double positive events in experiment [6] of 67.5%. Further, in experiment [6], the vesicle binding response was 132% (inactive). For the same compound, the inhibition in experiment [7] was 8.29% (inactive); in experiment [11], 2.2% (inactive); in [15], 8% (inactive). Also, in [8], the superoxide response (% of plate) is 104% (inactive). Moreover, the aptamer binding inhibition in [9] was 1% (inactive). In addition, the figures for the response in [10] and in experiment [12] were 3.86% (inactive) and -1.19% (inactive), respectively. Besides, the binding (% of control) in experiment [13] was 94.9% (inactive). The efflux inhibition (fraction of control) in experiment [14] is 0 (inactive). Moreover, the differentiation response in experiment [16] was 7.13% (inactive).
`Cc1cccc(-c2ncc(CN3CCN(CC(C)C)C(CCO)C3)cn2)c1` (stereo not given): the percent of DMSO control GFP in experiment [1] is 104% (inactive). Besides, the GFP response vs DMSO in experiment [2] was 100% (inactive); in experiment [4] it was 76.2% (inactive). In addition, in experiment [3], the percent response of DMSO control is 108% (inactive). In addition, in [5], the GFP response, % of DMSO is 99.2% (inactive). Besides, the double positive events in experiment [6] was 65.5%. Besides, in [6], the vesicle binding response was 344% (inactive). For the same compound, the inhibition was -3.57% (inactive) in experiment [7], -1.77% (inactive) in [11] and 15% (inactive) in [15]. Further, the superoxide response (% of plate) in [8] was 97.3% (inactive). Moreover, in experiment [9], the aptamer binding inhibition was 2% (inactive). In addition, the results for the response in experiment [10] and in experiment [12] were -5.5% (inactive) and 3.08% (inactive), respectively. Further, in experiment [13], the binding (% of control) was 101% (inactive). The efflux inhibition (fraction of control) in experiment [14] is 0.02 (inactive). In experiment [16], the differentiation response is 4.15% (inactive).
Take `CC12CCC(C(=O)NCc3ccc4c(c3)OCO4)(CC1=O)C2(C)C` (stereo not given): the percent of DMSO control GFP in [1] was 100% (inactive). Further, the GFP response vs DMSO is 98.6% (inactive) in [2] and 102% (inactive) in experiment [4]. Moreover, the percent response of DMSO control in experiment [3] was 103% (inactive). For the same compound, the GFP response, % of DMSO in experiment [5] is 107% (inactive). Also, in experiment [6], the double positive events amounted to 60.9%. Further, the vesicle binding response in [6] is 252% (inactive). Also, the inhibition in experiment [7] was 0.59% (inactive); in [11], 4.11% (inactive); in experiment [15], 6% (inactive). The superoxide response (% of plate) in [8] is 113% (inactive). Further, the aptamer binding inhibition in experiment [9] is 0% (inactive). Also, the figures for the response in experiment [10] and in experiment [12] were -30.8% (inactive) and -1.56% (inactive), respectively. Further, in [13], the binding (% of control) was 105% (inactive). Moreover, in [14], the efflux inhibition (fraction of control) is 0.08 (inactive). Also, the differentiation response in experiment [16] was -1.05% (inactive).
For `CC(=O)N(CCC(Cc1ccccc1)c1ccc2c(c1)OCO2)Cc1ccc(Cl)cc1` (stereo not given), the percent of DMSO control GFP in experiment [1] is 93.9% (inactive). The GFP response vs DMSO in experiment [2] was 113% (inactive); in [4], 79.2% (inactive). The percent response of DMSO control in experiment [3] was 103% (inactive). Moreover, the GFP response, % of DMSO in experiment [5] is 92.2% (inactive). For the same compound, in experiment [6], the double positive events was 59.9%. Besides, in experiment [6], the vesicle binding response is 165% (inactive). The inhibition is -9.06% (inactive) in experiment [7], -8.25% (inactive) in experiment [11] and 6% (inactive) in [15]. The superoxide response (% of plate) in experiment [8] is 102% (inactive). Besides, in experiment [9], the aptamer binding inhibition is -1% (inactive). The response in experiment [10] was -1.43% (inactive); in [12] it was -2% (inactive). Also, the binding (% of control) in experiment [13] was 104% (inactive). The efflux inhibition (fraction of control) in [14] is 0.05 (inactive). Besides, in experiment [16], the differentiation response was -3.28% (inactive).
Take `NC(N)=N/N=C/c1cccc(Cl)c1Cl`: the percent of DMSO control GFP in [1] is 104% (inactive). Besides, the GFP response vs DMSO in [2] is 96.3% (inactive); in experiment [4], 103% (inactive). Moreover, the percent response of DMSO control in [3] is 98.6% (inactive). Also, the GFP response, % of DMSO in experiment [5] is 98.8% (inactive). The same compound gave a double positive events in experiment [6] of 66.1%. Further, the vesicle binding response in [6] was 157% (inactive). Further, the inhibition in experiment [7] was 9.13% (inactive); in experiment [11], 14.4% (inactive); in experiment [15], 4% (inactive). For the same compound, in experiment [8], the superoxide response (% of plate) is 97.9% (inactive). The aptamer binding inhibition in experiment [9] was -3% (inactive). The values for the response in [10] and in experiment [12] were 22.4% (inactive) and -0.64% (inactive), respectively. In addition, in experiment [13], the binding (% of control) is 102% (inactive). In addition, in experiment [14], the efflux inhibition (fraction of control) was -0.24 (inactive). Moreover, in experiment [16], the differentiation response was -18.4% (inactive).

For orientation: inhibition means the drop in the measured response relative to a control, in per cent.
